Where “and” joins values, the source holds several entries; their conditions need not be identical. Equal values may be shown once. Where a structure was tested more than once in an assay, its records may differ in their call. Calls of active or inactive are those of the source. The calls were made as follows: active = hit-call score of the fitted dose curve at least 0.9, where 1 is the maximum; inactive = score below 0.9.

Here are results for 39 compounds from PubChem BioAssay (EPA / NIEHS).

This test is described as follows: BSK_SAg_SRB: Viability Assessment in the BioMAP Diversity Plus: SAg Assay (AID 2283096).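 Also: hits may be either gain or loss of signal compared with DMSO.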 The settings on record: primary human HUVEC with PBMC. As to the method:
BSK_SAg is a cell-based, multiplexed-readout assay that uses umbilical vein endothelium and peripheral blood mononuclear cells, a human vascular primary cell co-culture, with measurements taken at 24 hours after chemical dosing in a 96-well plate.BSK_SAg_SRB is an assay component measured in the BSK_SAg assay. It measures protein content, a form of viability reporter, as detected with absorbance signals by Sulforhodamine staining technology.Data from the assay component BSK_SAg_SRB was analyzed into 1 assay endpoint. This assay endpoint, BSK_SAg_SRB, was analyzed with bidirectional fitting relative to DMSO as the negative control and baseline of activity. Using a type of viability reporter, gain or loss-of-signal activity can be used to understand changes in the signaling. Furthermore, this assay endpoint can be referred to as a primary readout, because this assay has produced multiple assay endpoints where this one serves a signaling function. To generalize the intended target to other relatable targets, this assay endpoint is annotated to the cell morphology intended target family, where the subfamily is cell conformation.
The levels of cell surface (or secreted, indicated by the prefix "s") biomarker endpoints were measured by ELISA. Overt cytotoxicity to cells in confluent adherent cultures (all systems other than the BT system) was assessed by measuring total protein levels using sulforhodamine B (SRB) staining in parallel cultures at the time of biomarker measurements, indicated as SRB endpoints. For proliferation assays for adherent cell types, individual cell types are cultured at sub-confluence and relative cell numbers quantified by SRB staining at time points optimized for each system (48 h: 3C and CASM3C systems; 72 h: BT and HDF3CGF systems; 96 h: SAg system). SRB was performed by staining cells with 0.1% SRB after fixation with 10% TCA and reading wells at 560 nm.Viability and proliferation of PBMC (T cells) was quantified by Alamar Blue reduction for the SAg and BT systems. For PBMC viability (referred to as PBMC Cytotoxicity within the assay endpoint names), cells were plated (75,000/well in a 96-well plate) and then chemical samples added for 1 h before addition of activators, SEB and TSST-1 (20 ng/mL final concentration each). Cells were incubated for 90 h. Then, Alamar Blue (20 uL/well) (Invitrogen, Cat DAL1100) was added for 6 h, and the plates were read with a fluorescence microplate reader at 546/580 nm (excitation/emission). For PBMC proliferation, cells were plated and activated as above but incubated for only 16 h prior to addition of Alamar Blue. Plates were read after 6 h.
Consider `CC(C)Cc1ccc(C(C)C(=O)O)cc1` (stereo not given), for which the result was inactive.

As for `CCCO[Si](OCCC)(OCCC)OCCC`, the result was inactive.

Take `CCCCCCCCCC(=O)OCC`: the result was inactive.

In the case of `Nc1ccc(N)c([N+](=O)[O-])c1`, the outcome was inactive.

For the compound `COc1ccccc1NC(=O)CC(C)=O`, the outcome was inactive.

`c1ccc(Sc2ccccc2)cc1`: the AC50 was 31.7 µM (active).

Regarding `CC(C)(CO)CO`, the result was inactive.

Turning to `CC(=O)OCC=C(C)CCC=C(C)CCC=C(C)C`, the outcome was inactive.

In the case of `O=S(=O)(O)C(F)(F)C(F)(F)OC(F)(F)C(F)(F)F`, the result was inactive.

Regarding `CCn1cc(C(=O)O)c(=O)c2ccc(C)nc21`, the outcome was inactive.

With `c1ccc2c(c1)-c1ccc3ccc4cccc5cc-2c1c3c45`, the result was inactive.

As to `CC(=O)CCC=C(C)CCC=C(C)C`, the outcome was inactive.

With `CCCCN(CCO)CCO`, the outcome was inactive.

As for `c1ccc(OCCOc2ccccc2)cc1`, the outcome was inactive.

`CCCCCCCCCCCCS`: the concentration at half-maximal activity (AC50) was 36.1 µM (active).

As to `C#C[C@]1(O)CC[C@H]2[C@@H]3CCc4cc(O)ccc4[C@H]3CC[C@@]21C`, the concentration at half-maximal activity (AC50) was 5.5 µM (active).

For the compound `O=C(O)C(F)(F)OC(F)(F)C(F)(F)OC(F)(F)C(F)(F)C(F)(F)C(F)(F)F`, the concentration at half-maximal activity (AC50) was 30 µM (active) and the outcome was inactive.

With `CC1=CC(C)C(C=O)C(C)C1` (stereo not given) (tested in a mixture with another compound), the result was inactive.

For the compound `COC(=O)c1ccc(C(=O)OC)cc1`, the outcome was inactive.

With `O=C(O)C(F)(F)C(F)(F)C(F)(F)C(F)(F)C(F)(F)C(F)(F)C(F)(F)C(F)F`, the result was inactive.

As to `CC=CC(=O)C1=C(C)C=CCC1(C)C`, the outcome was inactive.

As for `CC(C)CCCC(C)(C)O`, the result was inactive.

For `CCC(=O)OCC=Cc1ccccc1`, the outcome was inactive.

Take `CC(=O)c1ccc(C)cc1`: the result was inactive.

In the case of `C=C(C)C(N)=O`, the result was inactive.

As for `C=C(F)C(=O)OC(C(F)(F)F)C(F)(F)F`, the result was inactive.

`C=CC(=O)OCC(CO)(COC(=O)C=C)COC(=O)C=C`: the AC50 is 2.13 µM (active).

With `OCCN1CCOCC1`, the outcome was inactive.

On to `O=C(c1ccc(OCCN2CCCCC2)cc1)c1c(-c2ccc(O)cc2)sc2cc(O)ccc12`, for which the AC50 was 24.1 µM (active).

For `OCC(F)(OC(F)(F)C(F)(OC(F)(F)C(F)(F)C(F)(F)F)C(F)(F)F)C(F)(F)F` (stereo not given), the AC50 is 5.05 µM (active) and 3.37 µM (active).

For the compound `CCCCCCCC1CCCC1=O` (stereo not given), the result was inactive.

For the compound `NC(=O)c1c(Cl)cccc1Cl`, the outcome was inactive.

`O=S1(=O)CC(Cl)(Cl)C(Cl)(Cl)C1`: the AC50 is 0.655 µM (active).

Take `C=C1CC/C=C(\C)CC[C@@H]2[C@@H]1CC2(C)C`: the half-maximal activity concentration (AC50) was 33.1 µM (active).

For `C[C@]12CC[C@@H]3c4ccc(O)cc4CC[C@H]3[C@@H]1CC[C@@H]2O`, the concentration at half-maximal activity (AC50) is 10.3 µM (active).

With `CC(C)(C)c1cccc(O)c1`, the result was inactive.

With `CCCCOCCOCCO`, the result was inactive.

For `C=C(C)C(=O)OCCC(F)(F)C(F)(F)C(F)(F)C(F)(F)C(F)(F)C(F)(F)C(F)(F)C(F)(F)F`, the outcome was inactive.

As for `CC/C(=C(\c1ccccc1)c1ccc(OCCN(C)C)cc1)c1ccccc1`, the AC50 was 10.3 µM (active) and 9.96 µM (active).

By AC50 is commonly meant the concentration giving half of the maximal activity seen.
